Test results published in PubChem BioAssay (NCATS).
Records with an inconclusive call do not appear. Calls of active or inactive are those of the source. Unless noted, calls come from the whole dose curve; as a rule, active = well fitted curve in either direction with a large enough effect (not every such curve was filed as active); inconclusive = small, poorly fitted or top-dose-only effect, or another doubt; inactive = flat fitted curve, though single readings scatter.

What was measured:
[1] = target: Lysosomal acid glucosylceramidase (Homo sapiens) (UniProt P04062); experiment: Glucocerebrosidase-p2 (AID 348; in the data active = potency below about 10 µM; note: potency is the fitted concentration of half-maximal effect); conditions: purified GBA, blue fluorogenic substrate, 40 min
In short: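 Compounds titrated from 0.6 nM upwards against 0.2 nM enzyme in pH 5.9 citric acid/KH2PO4, taurocholate, tween-20; blue fluorogenic substrate 80 uM, 40 min room temperature, stopped and read Ex 365/Em 440 for AC50.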

[2] = AP1 Signaling Pathway (AID 357); conditions: ME-180 AP-1-bla reporter, EGF-induced, beta-lactamase ratio, 5 h; at 7.69 µM (top of the series) unless noted;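 note: ME-180 reporter cells stimulated with EGF at its EC50 level; % is set by controls: 0 for no effect and ±100 for the full control effect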
In short: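 Cells are seeded overnight, exposed to compound titrations and an EC50 level of EGF for 5 hours at 37 °C, then loaded with CCF4 dye for 2.5 hours. Beta-lactamase activity under the AP-1 element is read as a blue/green ratio.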

[3] = target: Cytochrome P450 1A2 (Homo sapiens) (UniProt P05177); experiment: p450-cyp1a2 (AID 410; calls by dose curve; note: potency is the fitted concentration of half-maximal effect;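 for activity change, negative = inhibition: -100% = full effect of reference inhibitor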); conditions: recombinant CYP1A2, luciferin-ME demethylation, luminescence; series mostly up to 11.4 µM
In short: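 Inhibition was calculated relative to 57 uM furafylline (full inhibition). The reaction used human CYP1A2 at 20nM with Luciferin-ME at its Km, 100uM, driven by an NADPH-regenerating system for 60 min at room temperature.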

[4] = Stat Signaling Pathway (AID 446); conditions: ME-180 SIE beta-lactamase reporter, IL-6 stimulated, 5 h; at 7.69 µM (top of the series) unless noted;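 note: ME-180 cervical cancer cells given 40 pM IL-6 alongside compound; SIE-controlled beta-lactamase reporter measured as 460/530 nm FRET emission ratio; % is set by controls: 0 for no effect and ±100 for the full control effect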
In short: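 Reporter line: ME-180 cervical carcinoma, SIE-beta-lactamase. Treatment: compound with 40 pM IL-6, 5 hrs, 37 C, in low-serum OPTI-MEM with 10 mM HEPES pH 7.3. Detection: 460/530 nm fluorescence.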

[5] = target: Glucocorticoid receptor (Homo sapiens) (UniProt P04150); experiment: GR-GFP Redistribution (AID 450;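 active = compounds whose dose series gives a full or clear partial fitted curve of increased nuclear translocation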; note: potency is the fitted concentration of half-maximal effect); conditions: U2OS GR-GFP nuclear translocation, laser cytometry, 2 h
[6] = target: Glucocorticoid receptor (Homo sapiens) (UniProt P04150); experiment: GR-EFC Redistribution (AID 451; calls by dose curve; note: potency is the fitted concentration of half-maximal effect); conditions: CHO-K1 GR-EFC translocation, beta-gal luminescence, 2 h
In short: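 Translocation of GR-ED fusion to nuclear EA restores b-gal, read by luminescence after 1 h room-temperature detection. Engineered CHO-K1 biosensor cells, 1,000/well, exposed 2 h at 37 C to titrations up to 46 uM final.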

[7] = target: Mitogen-activated protein kinase 10 (Mus musculus) (UniProt Q61831); experiment: JNK3 AlphaScreen Assay (AID 530); conditions: JNK3 lysate, c-Jun phosphorylation; series mostly up to 11.4 µM;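 note: kinase came from lysate of stimulated human HepG2 cells; signal reports phosphorylation of biotinylated GST-cJun 1-79 at Ser73 with 10 µM ATP; % is set by controls: 0 for no effect and ±100 for the full control effect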
In short: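 Room-temperature AlphaScreen kinase assay; pre-activated HepG2 lysate as JNK3 source, biotin-GST-cJun(1-79) substrate, 10 uM ATP, compound 15 min preincubation.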

[8] = target: 3',5'-cyclic-AMP phosphodiesterase 4B (Homo sapiens) (UniProt Q07343); experiment: qHTS Assay for Inhibitors of PDE-IV (AID 607; active = well fitted activation curve with a large enough effect in the main read-out, with a control signal flat, not every such curve was filed as active; note: % of control where 0% means no effect); conditions: HEK293 ACTOne CNG channel cells, membrane potential fluorescence; series mostly up to 22.9 µM
In short: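 Cell-based read-out of cAMP via a modified cyclic nucleotide-gated channel and membrane potential dye (535/590 nm) in HEK293 cells expressing PDE4 endogenously. Compounds tested up to 22.9 uM final; 100 uM RO 20-1724 reference.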

[9] = target: Cytochrome P450 2D6 (Homo sapiens) (UniProt P10635); experiment: qHTS Assay for Inhibitors and Substrates of Cytochrome P450 2D6 (AID 891; active = well fitted curve in the direction sought with a large enough effect; an effect the other way counts as inactive or inconclusive; note: nearly all actives have a fitted effect of over 60% in size; note: potency is the fitted concentration of half-maximal effect); conditions: recombinant CYP2D6, luciferin-ME EGE luminescence; series mostly up to 11.4 µM
In short: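 Human CYP2D6 (5 nM) with 30 uM Luciferin-ME EGE (at Km) in 100 mM KPO4, compound preincubated 10 min, then NADPH regeneration system for 60 min at room temperature. Luciferin read by luminescence; normalized to 1.43 uM quinidine.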

[10] = target: Cytochrome P450 2C19 (Homo sapiens) (UniProt P33261); experiment: qHTS Assay for Inhibitors and Substrates of Cytochrome P450 2C19 (AID 899; active = well fitted curve in the direction sought with a large enough effect; an effect the other way counts as inactive or inconclusive; note: nearly all actives have a fitted effect of over 60% in size; note: potency is the fitted concentration of half-maximal effect); conditions: recombinant CYP2C19, luciferin-H EGE luminescence; series mostly up to 11.4 µM
In short: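 5nM enzyme + 10uM Luciferin-H EGE (=KM), 50mM KPO4; cpd pin-transferred, 10 min 37C; NADPH regen, 60 min 37C; stopped w/ luciferin detection reagent, 20 min; luminescence. Normalized to 57uM ketoconazole (AC100).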

[11] = target: Cytochrome P450 3A4 (Homo sapiens) (UniProt P08684); experiment: qHTS Assay for Activators of Cytochrome P450 3A4 (AID 885; active = well fitted curve in the direction sought with a large enough effect; an effect the other way counts as inactive or inconclusive; note: nearly all actives have a fitted effect of over 65% in size); conditions: recombinant CYP3A4, Luciferin-PPXE luminescence, 60 min; series mostly up to 11.4 µM
In short: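 Signal was normalized against complete inhibition by 57 uM ketoconazole. The reaction used 20nM CYP3A4 with 25uM Luciferin-PPXE, 10-min compound preincubation and a 60-min NADPH-supported step at RT.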

[12] = target: Cytochrome P450 2C9 (Homo sapiens) (UniProt P11712); experiment: qHTS Assay for Inhibitors and Substrates of Cytochrome P450 2C9 (AID 883; active = well fitted curve in the direction sought with a large enough effect; an effect the other way counts as inactive or inconclusive; note: nearly all actives have a fitted effect of over 60% in size; note: potency is the fitted concentration of half-maximal effect); conditions: recombinant CYP2C9, luciferin-H luminescence, 60 min; series mostly up to 11.4 µM
In short: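 Inhibition of CYP2C9 is scored as loss of luminescence, with 57uM sulphaphenazole defining 100% inhibition. Substrate Luciferin-H is used at 100uM, equal to its KM; enzyme at 10nM in 25mM KPO4, 60 min at 37C with NADPH regeneration.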

[13] = target: ATP-dependent 6-phosphofructokinase (Trypanosoma brucei brucei) (UniProt O15648); experiment: qHTS Assay to Find Inhibitors of T. brucei phosphofructokinase: hit validation (AID 492961; active = well fitted curve in the direction sought with a large enough effect; an effect the other way counts as inactive or inconclusive;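 note: luminescence reports ADP formed as PFK phosphorylates fructose-6-phosphate with ATP; % is set by controls: 0 for no effect and ±100 for the full control effect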); conditions: T. brucei PFK, ADP-Glo luminescence; series mostly up to 51.4 µM
In short: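 In this biochemical qHTS validation, titrated compounds were tested against 1.25 nM PFK with 0.1 mM ATP and 0.5 mM F6P. Percent activity came from controls lacking or containing enzyme.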

[14] = qHTS profiling for inhibitors of Plasmodium falciparum proliferation (AID 504749; active = well fitted curve in the direction sought with a large enough effect; an effect the other way counts as inactive or inconclusive;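 note: 0% = DMSO vehicle and full inhibition = artemisinin control; nearly all actives have a fitted effect of over 60% in size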); conditions: P. falciparum in erythrocytes, SYBR Green DNA, 72 h, at 28.7 µM (top of the series)
In short: (§1)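 Three-day growth assay of blood-stage parasites in erythrocytes (0.3% parasitemia, 2.5% hematocrit) at 37 C, 5% CO2, quantified by SYBR Green DNA staining after overnight detergent lysis.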

AS120 = experiment: as above; conditions: P. falciparum in erythrocytes, SYBR Green DNA, 72 h; series mostly up to 28.7 µM
In short: as §1

ATS189 = experiment: as above; conditions: P. falciparum in erythrocytes, SYBR Green DNA, 72 h; series mostly up to 28.7 µM
In short: as §1

W2 = experiment: as above; conditions: P. falciparum in erythrocytes, SYBR Green DNA, 72 h; series mostly up to 28.7 µM
In short: as §1

[15] = target: Cytochrome P450 3A4 (Homo sapiens) (UniProt P08684); experiment: qHTS Assay for Inhibitors and Substrates of Cytochrome P450 3A4 (AID 884; active = well fitted curve in the direction sought with a large enough effect; an effect the other way counts as inactive or inconclusive; note: nearly all actives have a fitted effect of over 50% in size; note: potency is the fitted concentration of half-maximal effect); conditions: recombinant CYP3A4, Luciferin-PPXE luminescence; series mostly up to 57.1 µM
In short: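 20 nM human CYP3A4 with 25 uM Luciferin-PPXE (at KM) in 200 mM KPO4, preincubated 10 min with compound; NADPH regeneration started a 60 min RT reaction. Luciferin detected by luminescence, normalized to 57 uM ketoconazole as full inhibition.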

Chain of Cytochrome P450 2D6 (Homo sapiens) (P10635 whole entry, looked up): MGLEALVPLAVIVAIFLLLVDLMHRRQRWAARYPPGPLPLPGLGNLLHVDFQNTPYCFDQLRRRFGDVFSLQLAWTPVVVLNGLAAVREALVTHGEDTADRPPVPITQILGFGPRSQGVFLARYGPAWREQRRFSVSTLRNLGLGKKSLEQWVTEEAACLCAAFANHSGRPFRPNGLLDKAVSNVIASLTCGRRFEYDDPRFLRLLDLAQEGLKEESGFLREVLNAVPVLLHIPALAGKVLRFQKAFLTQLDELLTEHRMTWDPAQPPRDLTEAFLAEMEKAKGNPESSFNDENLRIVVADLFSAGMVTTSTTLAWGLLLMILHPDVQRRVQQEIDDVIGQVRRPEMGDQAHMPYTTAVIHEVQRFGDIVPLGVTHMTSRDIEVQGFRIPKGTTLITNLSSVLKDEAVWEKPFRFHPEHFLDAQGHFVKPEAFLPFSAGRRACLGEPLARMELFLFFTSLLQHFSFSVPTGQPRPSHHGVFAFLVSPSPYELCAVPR
Chain of Cytochrome P450 2C19 (Homo sapiens) (P33261 whole entry, looked up): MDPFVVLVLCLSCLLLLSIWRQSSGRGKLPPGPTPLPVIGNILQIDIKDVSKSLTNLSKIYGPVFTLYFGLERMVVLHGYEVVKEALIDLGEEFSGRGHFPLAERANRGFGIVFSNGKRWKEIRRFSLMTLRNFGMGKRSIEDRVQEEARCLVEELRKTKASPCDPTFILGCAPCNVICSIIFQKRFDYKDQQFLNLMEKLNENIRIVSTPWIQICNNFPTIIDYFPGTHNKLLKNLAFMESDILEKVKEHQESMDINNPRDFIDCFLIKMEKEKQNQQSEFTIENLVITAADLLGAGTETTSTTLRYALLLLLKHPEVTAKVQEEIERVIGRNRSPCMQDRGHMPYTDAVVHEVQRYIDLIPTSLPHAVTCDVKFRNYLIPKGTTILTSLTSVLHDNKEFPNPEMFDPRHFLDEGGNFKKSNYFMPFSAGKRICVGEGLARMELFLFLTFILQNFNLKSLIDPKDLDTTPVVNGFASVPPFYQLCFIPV
Chain of Cytochrome P450 1A2 (Homo sapiens) (P05177 whole entry, looked up): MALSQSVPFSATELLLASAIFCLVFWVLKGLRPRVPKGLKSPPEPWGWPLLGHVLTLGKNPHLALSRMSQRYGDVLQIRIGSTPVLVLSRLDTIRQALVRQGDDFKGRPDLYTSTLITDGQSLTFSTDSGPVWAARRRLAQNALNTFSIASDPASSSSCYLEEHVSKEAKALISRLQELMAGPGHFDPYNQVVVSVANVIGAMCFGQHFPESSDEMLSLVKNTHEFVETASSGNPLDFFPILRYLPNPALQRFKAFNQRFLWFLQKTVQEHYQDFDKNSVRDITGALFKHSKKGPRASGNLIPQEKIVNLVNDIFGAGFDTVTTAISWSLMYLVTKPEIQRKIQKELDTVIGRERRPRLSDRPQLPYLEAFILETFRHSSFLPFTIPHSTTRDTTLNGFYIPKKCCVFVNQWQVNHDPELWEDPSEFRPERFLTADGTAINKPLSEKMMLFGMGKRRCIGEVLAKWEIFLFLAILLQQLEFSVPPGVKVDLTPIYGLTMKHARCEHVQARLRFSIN
Chain of 3',5'-cyclic-AMP phosphodiesterase 4B (Homo sapiens) (Q07343 whole entry, looked up): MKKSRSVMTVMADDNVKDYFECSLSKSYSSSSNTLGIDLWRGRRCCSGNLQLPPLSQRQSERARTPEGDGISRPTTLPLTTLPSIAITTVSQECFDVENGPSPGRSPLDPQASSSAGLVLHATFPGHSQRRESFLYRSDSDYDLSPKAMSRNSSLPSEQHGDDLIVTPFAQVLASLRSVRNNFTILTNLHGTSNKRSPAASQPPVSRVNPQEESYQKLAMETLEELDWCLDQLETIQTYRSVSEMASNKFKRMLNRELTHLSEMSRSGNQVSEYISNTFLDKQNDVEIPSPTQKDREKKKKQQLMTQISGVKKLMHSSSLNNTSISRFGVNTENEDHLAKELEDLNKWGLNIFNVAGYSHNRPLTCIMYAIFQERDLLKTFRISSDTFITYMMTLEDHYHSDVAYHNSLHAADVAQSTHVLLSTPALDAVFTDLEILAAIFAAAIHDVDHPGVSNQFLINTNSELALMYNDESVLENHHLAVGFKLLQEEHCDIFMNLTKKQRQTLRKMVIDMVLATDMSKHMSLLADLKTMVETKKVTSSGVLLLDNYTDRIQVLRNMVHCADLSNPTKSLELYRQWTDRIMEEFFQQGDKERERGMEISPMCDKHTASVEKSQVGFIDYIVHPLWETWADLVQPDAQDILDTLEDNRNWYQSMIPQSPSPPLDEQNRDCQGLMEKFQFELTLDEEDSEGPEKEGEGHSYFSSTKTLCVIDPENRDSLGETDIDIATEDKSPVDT
Chain of Cytochrome P450 2C9 (Homo sapiens) (P11712 whole entry, looked up): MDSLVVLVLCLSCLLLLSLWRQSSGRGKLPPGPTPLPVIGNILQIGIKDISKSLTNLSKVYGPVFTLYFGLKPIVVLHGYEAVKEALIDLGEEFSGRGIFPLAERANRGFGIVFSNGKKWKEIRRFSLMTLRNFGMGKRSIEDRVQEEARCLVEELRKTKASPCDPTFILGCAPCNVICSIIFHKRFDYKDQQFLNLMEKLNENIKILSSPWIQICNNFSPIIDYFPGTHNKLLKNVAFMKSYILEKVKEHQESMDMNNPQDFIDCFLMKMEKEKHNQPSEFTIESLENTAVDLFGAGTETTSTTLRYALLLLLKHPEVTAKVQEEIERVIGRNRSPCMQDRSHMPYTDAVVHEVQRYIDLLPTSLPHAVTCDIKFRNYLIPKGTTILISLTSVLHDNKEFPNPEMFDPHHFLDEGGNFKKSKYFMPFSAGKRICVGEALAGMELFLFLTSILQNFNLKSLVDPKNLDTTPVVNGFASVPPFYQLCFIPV
Chain of Lysosomal acid glucosylceramidase (Homo sapiens) (P04062 whole entry, looked up): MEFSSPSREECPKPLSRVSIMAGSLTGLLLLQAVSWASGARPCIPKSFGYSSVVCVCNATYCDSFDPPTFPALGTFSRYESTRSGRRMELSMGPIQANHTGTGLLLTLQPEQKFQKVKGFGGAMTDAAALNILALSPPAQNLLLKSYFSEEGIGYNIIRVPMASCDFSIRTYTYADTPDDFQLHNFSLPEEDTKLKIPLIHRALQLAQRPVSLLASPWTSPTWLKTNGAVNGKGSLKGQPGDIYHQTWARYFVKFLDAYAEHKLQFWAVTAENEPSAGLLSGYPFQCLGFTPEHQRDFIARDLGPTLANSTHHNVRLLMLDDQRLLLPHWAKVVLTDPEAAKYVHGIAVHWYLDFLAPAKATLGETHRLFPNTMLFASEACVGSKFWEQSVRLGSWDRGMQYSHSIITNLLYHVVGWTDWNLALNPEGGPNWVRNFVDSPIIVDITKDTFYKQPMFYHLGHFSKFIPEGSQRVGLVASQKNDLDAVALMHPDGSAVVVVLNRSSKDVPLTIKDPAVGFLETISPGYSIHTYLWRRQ
Chain of Glucocorticoid receptor (Homo sapiens) (P04150 whole entry, looked up, the tested form may be a part): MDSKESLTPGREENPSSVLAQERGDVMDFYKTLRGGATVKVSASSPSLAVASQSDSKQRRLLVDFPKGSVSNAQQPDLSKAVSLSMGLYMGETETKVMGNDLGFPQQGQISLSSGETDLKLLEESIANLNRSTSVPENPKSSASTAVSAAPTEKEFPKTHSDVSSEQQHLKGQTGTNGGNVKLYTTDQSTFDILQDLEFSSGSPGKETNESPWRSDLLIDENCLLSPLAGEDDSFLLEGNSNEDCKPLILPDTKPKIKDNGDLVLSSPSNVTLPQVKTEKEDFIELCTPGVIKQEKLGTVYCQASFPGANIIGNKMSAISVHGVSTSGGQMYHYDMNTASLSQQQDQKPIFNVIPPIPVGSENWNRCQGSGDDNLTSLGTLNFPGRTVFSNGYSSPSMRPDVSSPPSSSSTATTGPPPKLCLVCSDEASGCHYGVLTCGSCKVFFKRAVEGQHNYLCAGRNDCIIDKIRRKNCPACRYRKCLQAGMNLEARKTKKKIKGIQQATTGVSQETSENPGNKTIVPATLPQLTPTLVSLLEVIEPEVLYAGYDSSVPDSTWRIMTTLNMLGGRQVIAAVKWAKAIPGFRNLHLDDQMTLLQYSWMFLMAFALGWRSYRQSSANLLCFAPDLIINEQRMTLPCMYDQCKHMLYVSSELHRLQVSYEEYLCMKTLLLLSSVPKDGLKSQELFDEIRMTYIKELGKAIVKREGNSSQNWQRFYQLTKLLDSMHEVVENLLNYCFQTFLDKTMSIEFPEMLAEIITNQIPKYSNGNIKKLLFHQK
Chain of Cytochrome P450 3A4 (Homo sapiens) (P08684 whole entry, looked up): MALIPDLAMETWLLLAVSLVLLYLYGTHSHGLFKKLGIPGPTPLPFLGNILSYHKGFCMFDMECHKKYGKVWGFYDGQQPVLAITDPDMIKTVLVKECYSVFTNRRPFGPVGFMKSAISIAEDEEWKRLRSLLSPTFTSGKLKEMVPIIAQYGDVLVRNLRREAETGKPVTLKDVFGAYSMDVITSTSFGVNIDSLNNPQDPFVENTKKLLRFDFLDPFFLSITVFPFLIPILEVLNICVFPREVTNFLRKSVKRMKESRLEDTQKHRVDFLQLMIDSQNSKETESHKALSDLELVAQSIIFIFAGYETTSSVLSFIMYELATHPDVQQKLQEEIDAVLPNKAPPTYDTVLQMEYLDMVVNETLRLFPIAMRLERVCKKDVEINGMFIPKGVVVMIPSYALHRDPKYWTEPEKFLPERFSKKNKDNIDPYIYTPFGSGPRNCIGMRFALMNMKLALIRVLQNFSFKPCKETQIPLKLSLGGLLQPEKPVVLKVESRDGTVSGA

Cc1ccc2ccccc2c1CSc1nc(N)nc2c1ncn2CC(C)C
active: Potency [9] 3.98 µM | Potency [10] 3.98 µM
inactive: Potency [1] > 11.4 µM | activity change, negative = inhibition [2] -11.7% | activity change, negative = inhibition [3] -20.8% [at 2.29 µM] | activity, negative = inhibition [4] -19.8% | Potency [5] > 46 µM | Potency [6] > 9.22 µM | Potency [7] | Potency [8]

Cc1nc2cnc(Oc3ccccc3)nc2n(CCc2ccccc2)c1=O
inactive: Potency [1] > 11.4 µM | activity change, negative = inhibition [2] 17.9% | activity, negative = inhibition [4] -2.9% | Potency [5] > 9.22 µM | Potency [6] > 46 µM | Potency [7] | Potency [11]
active: Potency [3] 3.16 µM

O=C(O)C(Cc1cccs1)C(=O)O
inactive: Potency [1] > 11.4 µM | activity change, negative = inhibition [2] 7.58% | activity change, negative = inhibition [3] -2.1% [at 2.29 µM] | activity, negative = inhibition [4] 0.541% | Potency [5] > 46 µM | Potency [6] > 9.22 µM | Potency [7] | Potency [8] | Potency [10]

O=[N+]([O-])c1ccc([C@@H](Nc2ccccc2)c2ccc3cccnc3c2O)cc1
inactive: Potency [1] > 11.4 µM | activity change, negative = inhibition [2] -13.7% | activity change, negative = inhibition [3] -21.3% [at 2.29 µM] | Potency [5] > 46 µM | Potency [6] > 9.22 µM | Potency [7] | Potency [8]
active: Potency [10] 3.98 µM

COc1cccc2c1C(=O)c1c(O)c3c(c(O)c1C2=O)C[C@](O)(C(=O)CO)C[C@@H]3O[C@H]1C[C@H](N)[C@@H](O)[C@H](C)O1
inactive: Potency [1] > 11.4 µM | activity change, negative = inhibition [2] 13.6% | Potency [3] | activity, negative = inhibition [4] 15.8% | Potency [6] > 9.22 µM | Potency [7] | Potency [8] | Potency [12] | Potency [9] | Potency [10] | outcome [13] | activity, negative = inhibition ([14]; parasite line A) 6.65% | activity, negative = inhibition ([14]; parasite line B) 5.26% | Potency (AS120) | Potency (ATS189) | Potency (W2)

c1ccc(SCCc2ccncc2)cc1
active: Potency [3] 0.2 µM | Potency [12] 1.26 µM | Potency [15] 2.51 µM | Potency [9] 1.26 µM | Potency [10] 0.794 µM
inactive: Potency [1] > 11.4 µM | activity change, negative = inhibition [2] 9.37% | activity, negative = inhibition [4] -2.72% | Potency [5] > 46 µM | Potency [6] > 9.22 µM | Potency [8] | Potency [11]

CC1CCN(CC(=O)N2c3ccccc3Sc3cc4ccccc4cc32)CC1
inactive: Potency [1] > 11.4 µM | activity change, negative = inhibition [2] 28.3% | activity, negative = inhibition [4] 9.28% | Potency [5] > 46 µM | Potency [6] > 9.22 µM | Potency [7] | Potency [11]
active: Potency [3] 3.98 µM | Potency [9] 3.98 µM | Potency [10] 3.16 µM

O=C=Nc1ccc(Cc2ccc(N=C=O)cc2)cc1 (tested in a mixture with another compound)
active: Potency [3] 5.01 µM
inactive: Potency [1] > 11.4 µM | activity change, negative = inhibition [2] -8.4% | activity, negative = inhibition [4] -1.09% | Potency [7] | Potency [8]

O=[N+]([O-])c1cccc(/C=N\Nc2ccc3ccccc3n2)c1O
active: Potency [3] 0.794 µM | Potency [9] 3.16 µM
inactive: Potency [1] > 11.4 µM | activity change, negative = inhibition [2] -13.9% | Potency [5] > 46 µM | Potency [6] > 9.22 µM | Potency [7] | Potency [8] | Potency [11]

O=C(c1cc(C(F)(F)F)cc(C(F)(F)F)c1)N1CCC[C@@]2(CCN(Cc3ccccc3)C2)C1
active: Potency [3] 25.1 µM | Potency [15] 5.01 µM
inactive: Potency [1] > 11.4 µM | activity change, negative = inhibition [2] 2.92% | activity, negative = inhibition [4] 7.65% | Potency [6] > 46 µM | Potency [7] | Potency [8] | Potency [11]

CN(C)c1ccc(-c2nc(Nc3ccncc3)c3ccccc3n2)cc1
active: Potency [1] 3.67 µM | Potency [3] 0.501 µM | Potency [15] 7.94 µM
inactive: activity change, negative = inhibition [2] -10.7% | activity, negative = inhibition [4] -28.2% | Potency [5] > 46 µM | Potency [6] > 46 µM | Potency [8] | Potency [11]

c1ccc(CNCCN2CCNCC2)nc1
inactive: Potency [1] > 11.4 µM | activity change, negative = inhibition [2] 4.86% | Potency [3] | Potency [5] > 46 µM | Potency [6] > 9.22 µM | Potency [7] | Potency [8] | Potency [12] | activity change, negative = inhibition [15] -5.12% [at 11.4 µM] | Potency [9] | Potency [10]

Oc1ccc(Cl)cc1Cc1cc(Cl)cc(Cc2cc(Cl)ccc2O)c1O
inactive: Potency [1] > 11.4 µM | activity change, negative = inhibition [2] -14% | activity change, negative = inhibition [3] -23.8% [at 2.29 µM] | Potency [5] > 46 µM | Potency [6] > 9.22 µM | Potency [7] | Potency [8]
active: Potency [12] 2.51 µM | Potency [10] 1.26 µM

OC1CC2CC[C@H](C1)N2CCCN1c2ccccc2Sc2ccc(Cl)cc21 (some centres undefined)
inactive: Potency [1] > 11.4 µM | activity change, negative = inhibition [2] 18.1% | Potency [3] | Potency [5] > 46 µM | Potency [6] > 9.22 µM | Potency [7] | Potency [8]
active: Potency [9] 0.0631 µM
